Measured values taken from PubChem BioAssay (NCATS).
Results filed as inconclusive are left out. Activity calls are given as the source filed them. Calls follow the shape of the dose curve; as a rule, active = well fitted curve in the direction sought with a large enough effect; inconclusive = small, poorly fitted or top-dose-only effect, or another doubt; inactive = no such curve, though single readings can be large; an effect the other way counts as inactive or inconclusive.

What was measured:
NIH3T3 = assay: qHTS assay to identify novel small-molecules to repurpose for Merkel cell carcinoma treatment (AID 1296009); details: MCC and control cell lines, CellTiter-Glo viability, 72 h; at 44.8 µM (top of the series) unless noted; also: nearly all actives have a fitted effect of over 60% in size
How it was run: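 CellTiter-Glo luminescence after 72 hr compound exposure at 37 degree celsius gave cell viability. Libraries NPC and MIPE were run as 8- and 11-point dose responses; RLUs normalized to DMSO (negative) and no-cell (cytotoxicity) controls.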

C33A = assay: Primary qHTS to identify gynecologic anti-cancer compounds using libraries of approved drugs and bioactive compounds (AID 1345084); details: Gynecologic cancer cell panel viability, ATPlite luminescence, 48 h; series mostly up to 57.5 µM; also: nearly all actives have a fitted effect of over 55% in size
How it was run: (§1)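 ATP-based viability (ATPlite), 1,000 cells/well, 16 h pre-incubation, 48 h compound at 37 C, 5% CO2, 15 min RT before read.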

CASKI = assay: as above; details: Gynecologic cancer cell panel viability, ATPlite luminescence, 48 h; series mostly up to 57.5 µM
How it was run: as §1

Es-2 = assay: as above; details: Gynecologic cancer cell panel viability, ATPlite luminescence, 48 h; series mostly up to 57.5 µM
How it was run: as §1

HeLa = assay: as above; details: Gynecologic cancer cell panel viability, ATPlite luminescence, 48 h; series mostly up to 57.5 µM
How it was run: as §1

Hek293T = assay: as above; details: Gynecologic cancer cell panel viability, ATPlite luminescence, 48 h, control line for the selectivity index; series mostly up to 57.5 µM
How it was run: as §1

JEG-3 = assay: as above; details: Gynecologic cancer cell panel viability, ATPlite luminescence, 48 h; series mostly up to 57.5 µM
How it was run: as §1

OV90 = assay: as above; details: Gynecologic cancer cell panel viability, ATPlite luminescence, 48 h; series mostly up to 57.5 µM
How it was run: as §1

PA-1 = assay: as above; details: Gynecologic cancer cell panel viability, ATPlite luminescence, 48 h; series mostly up to 57.5 µM
How it was run: as §1

Tov-21-G = assay: as above; details: Gynecologic cancer cell panel viability, ATPlite luminescence, 48 h; series mostly up to 57.5 µM
How it was run: as §1

Tov112D = assay: as above; details: Gynecologic cancer cell panel viability, ATPlite luminescence, 48 h; series mostly up to 57.5 µM
How it was run: as §1

SKOV3 = assay: as above; details: Gynecologic cancer cell panel viability, ATPlite luminescence, 48 h; series mostly up to 57.5 µM
How it was run: as §1

CAOV3 = assay: as above; details: Gynecologic cancer cell panel viability, ATPlite luminescence, 48 h; series mostly up to 57.5 µM
How it was run: as §1

Measured: Potency

C=C1CC23CC1CCC2C12OC(=O)C(C)(C(O)C(O)C1O)C2C3C(=O)O (stereo not drawn)
inactive: NIH3T3 | C33A | CASKI | Es-2 | HeLa | Hek293T | JEG-3 | OV90 | PA-1 | Tov-21-G | Tov112D

CCC(C)/C=C(C)/C=C/C1=CC2=C(Cl)C(=O)C(C)(O)C(=O)C2(O)C(OC)O1 (stereo not drawn)
inactive: NIH3T3 inactive [at 17.4 µM] | C33A | CASKI | HeLa | Hek293T | JEG-3 | OV90 | PA-1 | SKOV3 | Tov-21-G | Tov112D

Cc1cccc(-c2nn3c(c2-c2ccnc4ccc(C(N)=O)cc24)CCC3)n1
inactive: C33A | CAOV3 | CASKI | Es-2 | HeLa | Hek293T | JEG-3 | OV90 | PA-1 | SKOV3 | Tov-21-G

COC(=O)C(CC1(O)c2ccccc2N2C(=O)C(CC(C)C)NC21)n1cnc2ccccc2c1=O (stereo not drawn)
inactive: C33A | CAOV3 | CASKI | Es-2 | HeLa | Hek293T | JEG-3 | OV90 | PA-1 | SKOV3 | Tov-21-G | Tov112D

C=C(COC(=O)CC(C)C)C1Cc2cc(C(C)=O)ccc2O1 (stereo not drawn)
inactive: NIH3T3 | C33A | CASKI | Es-2 | HeLa | Hek293T | JEG-3 | OV90 | PA-1 | SKOV3 | Tov-21-G | Tov112D

C[C@@H]1C[C@@H](O)[C@@]23CO[C@]2(CO)C[C@@H](O)CC3[C@@]12CC(c1ccoc1)OC2=O (stereo partly drawn)
inactive: NIH3T3 | C33A | CASKI | Es-2 | HeLa | Hek293T | JEG-3 | PA-1 | Tov-21-G | Tov112D

CC1=C2C(=O)C=C(CO[C@@H]3O[C@H](CO)[C@@H](O)[C@H](O)[C@H]3O)[C@@H]2[C@H]2OC(=O)[C@H](C)[C@@H]2CC1
inactive: NIH3T3 inactive [at 17.4 µM] | C33A | CASKI | Es-2 | HeLa | Hek293T | JEG-3 | OV90 | PA-1 | SKOV3 | Tov-21-G | Tov112D

CC(C)(O)C1CCC2(C)CCCC(C)(O)C2C1 (stereo not drawn)
inactive: NIH3T3 | C33A | CASKI | Es-2 | HeLa | Hek293T | JEG-3 | OV90 | PA-1 | SKOV3 | Tov-21-G | Tov112D

CC(=O)NC1CC(=O)C23C(=O)NC(Cc4c[nH]c5ccccc45)C2C(C)=C(C)C(O)C3/C=C/CC(C)/C=C(/C)C(O)C1O (stereo not drawn)
inactive: NIH3T3 inactive [at 17.4 µM] | C33A | CASKI | Es-2 | HeLa | Hek293T | JEG-3 | OV90 | PA-1 | SKOV3 | Tov-21-G | Tov112D

CC(=O)/C=C/C1(O)C(C)=CC(=O)CC1(C)C (stereo not drawn)
inactive: NIH3T3 | C33A | CASKI | Es-2 | HeLa | Hek293T | JEG-3 | OV90 | PA-1 | SKOV3 | Tov-21-G | Tov112D

CC(=O)/C=C/[C@H]1[C@](C)(O)[C@@H](O)[C@H](O)C2C(C)(C)CCC[C@@]21C (stereo partly drawn)
inactive: NIH3T3 | CAOV3 | Es-2 | OV90 | PA-1 | SKOV3 | Tov-21-G | Tov112D

COc1ccccc1CN[C@H]1CCCN[C@H]1c1ccccc1
inactive: NIH3T3 | C33A | CASKI | Es-2 | HeLa | Hek293T | JEG-3 | OV90 | PA-1 | SKOV3 | Tov-21-G | Tov112D

Cc1ccc(-n2nc(C(C)(C)C)cc2NC(=O)Nc2cc(COc3cccnc3)[nH]n2)cc1
inactive: NIH3T3 | CAOV3 | CASKI | Es-2 | HeLa | Hek293T | JEG-3 | OV90 | SKOV3 | Tov-21-G | Tov112D

C=CC(C)(C)C12Nc3c(ccc4c3OC(C)(C)C=C4)C1(O)CC1C(=O)N3CCCC3C(=O)N12 (stereo not drawn)
inactive: NIH3T3 inactive [at 17.4 µM] | C33A | CASKI | Es-2 | HeLa | Hek293T | JEG-3 | OV90 | PA-1 | SKOV3 | Tov-21-G | Tov112D

O=C(CCCCC1CCCCC1)N1CCC(c2cnc[nH]2)CC1
inactive: NIH3T3 | CAOV3 | CASKI | Es-2 | HeLa | JEG-3 | Tov-21-G | Tov112D

CCCCCOC(=O)Nc1nc(=O)n(C2O[C@H](C)[C@@H](O)[C@H]2O)cc1F (stereo partly drawn)
inactive: NIH3T3 | C33A | CASKI | Es-2 | HeLa | Hek293T | JEG-3 | OV90 | PA-1 | SKOV3 | Tov-21-G | Tov112D
